According to PubChem BioAssay (NCATS):
Inconclusive results are not listed. Calls of active or inactive are those of the source. Calls come from the whole dose curve; as a rule, active = well fitted cell-killing curve with a large enough effect; inconclusive = small, poorly fitted or top-dose-only effect; inactive = no such curve, though single readings can be large or run the other way. Positions of bridges follow the written chain, without caps; N, C: chain ends. Non-standard residues stand in square brackets, D forms with d. Residues, ends and D or L forms follow the SMILES beside them. ξ: configuration not given here. *: point of attachment. Octanoyl(6-Me) = CCC(C)CCCCC(=O)*; ξThr(3R) = C[C@@H](O)C(N)C(=O)O; dDab = NCC[C@@H](N)C(=O)O; Dab = NCC[C@H](N)C(=O)O

Experiment: Quantitative High-Throughput drug screen in 47 multiple myeloma cell lines against the NCATS MIPE library collection: JIM3_ECACC cell viability assay (AID 1918963; note: nearly all actives have a fitted effect of over 35% in size)
Settings: JIM3 myeloma viability, CellTiter-Glo ATP, 48 h; series mostly up to 45.8 µM; viability, percent of control: at the top concentration
Source text: PI: Beverly A. Mock Ph.D.
Laboratory of Cancer Biology and Genetics,
Center for Cancer Research, National Cancer Institute,
National Institute of Health, Bethesda, Maryland
Drug resistance and disease progression are common in multiple myeloma (MM) patients, underscoring the need for new therapeutic combinations. […] We hypothesized that effective combinations would reduce MYC expression and enhance p16 activity. […] These preclinical data identify potentially useful drug combinations for evaluation in drug-resistant MM and reveal potential mechanisms of combined drug sensitivity.
Described herein is the primary MIPE qHTS used to cherrypick compounds. Validated compounds were then further tested for potential synergistic activiy.
[1] Peat TJ, Gaikwad SM, Dubois W, Gyabaah-Kessie N, Zhang S, Gorjifard S, Phyo Z, Andres M, Hughitt VK, Simpson RM, Miller MA, Girvin AT, Taylor A, Williams D, D'Antonio N, Zhang Y, Rajagopalan A, Flietner E, Wilson K, Zhang X, Shinn P, Klumpp-Thomas C, McKnight C, Itkin Z, Chen L, Kazandijian D, Zhang J, Michalowski AM, Simmons JK, Keats J, Thomas CJ, Mock BA. Drug combinations identified by high-throughput screening promote cell cycle transition and upregulate Smad pathways in myeloma. Cancer Lett. 2023 Aug 1;568:216284. doi: 10.1016/j.canlet.2023.216284. Epub 2023 Jun 24. PMID: 37356470; PMCID: PMC10408729.
SEQUENCE No. (e.g., 1, 2, 3, etc.); […] (e.g., Cells, Incubation, Reagent, etc.); VALUE and DESCRIPTION.
1; Cells; 5 uL; white, solid bottom 1536-well Greiner assay plate.
2; Compounds; 23 nL; Kalypsis pin tool (Wako USA) equipped with a 1536-well pin head to transfer to the assay plates.
3; Incubation; 48 hours; 37C incubation.
4; Reagent;5uL; CellTiter Glo (Promega).
5; Detector; 425V; Luminescence; Viewlux PerkinElmer.
NOTES (numbers refer to Sequence numbers above)
1. The cell-based screening methods employed in this study were like those previously published. Briefly, the corresponding myeloma cell lines were screened in 1,536-well plates with 500 cells, 5-uL per well for inhibition of cell viability (assessed by measuring ATP levels with CellTiterGlo).
2. NCATS MIPE 4.0 library of approved and investigational drugs were added using the Kalypsis pin tool. Wells treated with DMSO only for 100% viability and media only wells for 0% viability were used as controls.
3. The assay plates were covered and incubated for 48 hours in a 37C, 5% CO2 incubator with controlled humidity.
4. After 48 hours, CellTilter-GloTM luminescent substrate mix (Promega) reagent was added to the assay plate and plates we incubated for 5 min at room temperature.
5. Signal was measured as median relative luminescence units on a ViewLux (PerkinElmer) multiplate reader.
[1] Heske CM, Davis MI, Baumgart JT, Wilson K, Gormally MV, Chen L, Zhang X, Ceribelli M, Duveau DY, Guha R, Ferrer M, Arnaldez FI, Ji J, Tran HL, Zhang Y, Mendoza A, Helman LJ, Thomas CJ. Matrix Screen Identifies Synergistic Combination of PARP Inhibitors and Nicotinamide Phosphoribosyltransferase (NAMPT) Inhibitors in Ewing Sarcoma. Clin Cancer Res. 2017 Dec 1;23(23):7301-7311. doi: 10.1158/1078-0432.CCR-17-1121. Epub 2017 Sep 12. PMID: 28899971; PMCID: PMC6636827.
Potency is the fitted concentration of half-maximal effect.

| Structure (SMILES) | Potency | viability, percent of control |
| --- | --- | --- |
| CC(C)n1cnc2c(NCCc3ccc(O)cc3)nc(-c3csc4ccccc34)nc21 | 9.35 µM (active) | – |
| COc1cc(C)c(C=CC(C)=CC=CC(C)=CC(=O)O)c(C)c1C | 0.166 µM (active) | – |
| c1ccc2c(Oc3nc(Nc4ccc(N5CCOCC5)cc4)c4ncn(C5CCCCC5)c4n3)cccc2c1 | 18.7 µM (active) | – |
| CN[C@H]1[C@@H](O)[C@@H]2O[C@@H]3O[C@H](C)CC(=O)[C@]3(O)O[C@@H]2[C@@H](NC)[C@H]1O | 5.26 µM (active) | – |
| C[C@@H](Cc1cc2c(c(C(N)=O)c1)N(CCCO)CC2)NCCOc1ccccc1OCC(F)(F)F | – | 94.2% (inactive) |
| O=C1NCCc2[nH]c(-c3ccncc3)cc21 | 7.43 µM (active) | – |
| Nc1ccn(C2CO[C@H](CO)O2)c(=O)n1 (stereo not given in full) | 3.32 µM (active) | – |
| O=C(O)C[C@H](O)C[C@H](O)C=Cc1c(C2CC2)nc2ccccc2c1-c1ccc(F)cc1 | 14.8 µM (active) | – |
| Nc1cccc2c1C(=O)N(C1CCC(=O)NC1=O)C2=O (stereo not given) | 0.0935 µM (active) | – |
| CN(C)CC[C@H](c1ccc(Cl)cc1)c1ccccn1 | – | 104% (inactive) |
| CC(=O)[C@]1(O)Cc2c(O)c3c(c(O)c2[C@@H](O[C@H]2C[C@H](N)[C@@H](O)[C@H](C)O2)C1)C(=O)c1ccccc1C3=O | 0.264 µM (active) | – |
| CN(N=O)C(=O)N[C@H]1C(O)OC(CO)[C@@H](O)[C@H]1O (stereo not given in full) | – | 101% (inactive) |
| COc1ccc2cc([S+]([O-])Cc3ncc(C)c(OC)c3C)nc2c1 | – | 94.8% (inactive) |
| COc1cc(O)c2c(c1)C1OC1C[C@H](O)[C@H](O)C(=O)C=CC[C@H](C)OC2=O (stereo not given in full) | 3.72 µM (active) | – |
| O=C(Nc1nnc(-c2ccco2)o1)c1cc(-c2ccccc2)nc2ccccc12 | 18.7 µM (active) | – |
| O=C(Nc1cccc(Nc2ncc(Br)c(NCCc3cnc[nH]3)n2)c1)N1CCCC1 | 6.62 µM (active) | – |
| Nc1nc(=O)n([C@H]2C[C@H](O)[C@@H](CO)O2)cc1F | 1.32 µM (active) | – |
| CNC(=O)c1cccc(-c2ccc3c(N4CCOC[C@H]4C)nc(N4CCOC[C@H]4C)nc3n2)c1 | 0.0418 µM (active) | – |
| CC(C)c1cnn2c(NCc3ccccc3)cc(NCCCCCCN)nc12 | 20.9 µM (active) | – |
| C=C1C[C@@]2(O)O[C@@]3(C[C@H]2C(C)C)[C@H](C)CC[C@H]13 | – | 102% (inactive) |

| Structure (SMILES) | Potency | viability, percent of control |
| --- | --- | --- |
| CCC(C)CCCCC(=O)N[C@@H](CCN)C(=O)NC(C(=O)N[C@H](CCN)C(=O)N[C@@H]1CCNC(=O)C([C@@H](C)O)NC(=O)[C@@H](CCN)NC(=O)[C@@H](CCN)NC(=O)[C@@H](CC(C)C)NC(=O)[C@H](Cc2ccccc2)NC(=O)[C@H](CCN)NC1=O)[C@@H](C)O (stereo partly drawn) ({Octanoyl(6-Me)}-[Dab][ξThr(3R)][dDab][dDab][Dab]F[dL][dDab][dDab][ξThr(3R)]; lactam 4-C) | – | 94.8% (inactive) |
| C=C[C@@H]1CN2CCC1C[C@H]2[C@H](O)c1ccnc2ccc(OC)cc12 (stereo not given in full) | – | 89.7% (inactive) |
| CC(=O)ON=C1C(c2c(O)[nH]c3cc(Br)ccc23)=Nc2ccccc21 | 2.96 µM (active) | – |
| C[C@@H](Oc1ccc2[nH]nc(C=Cc3cnn(CCO)c3)c2c1)c1c(Cl)cncc1Cl | 0.372 µM (active) | – |
| COc1cc(C(C)C)c(Oc2cnc(NC(CO)CO)nc2N)cc1I | – | 136% (inactive) |
| N=c1ccn2c(n1)O[C@H]1[C@@H](O)[C@@H](CO)O[C@H]12 | – | 95% (inactive) |
| C[C@H](NCc1ccc2c(c1)nc(NC(=O)c1ccc(-c3cn[nH]c3)s1)n2CCc1ccccc1)C(C)(C)C | 1.48 µM (active) | – |
| CC(=O)NCC(=O)N1[C@H]2CC[C@H]1c1cc(Nc3ncc(C(F)(F)F)c(NC4CCC4)n3)ccc12 | 1.18 µM (active) | – |
| C[N+](C)([O-])CCNc1ccc(NCC[N+](C)(C)[O-])c2c1C(=O)c1c(O)ccc(O)c1C2=O | – | 101% (inactive) |
| CC(C)(C)[N+]([O-])=Cc1ccc(S(=O)(=O)O)cc1S(=O)(=O)O | – | 108% (inactive) |
| CC(=O)OCC(=O)[C@@]1(O)CC[C@H]2[C@@H]3CCC4=CC(=O)CC[C@]4(C)[C@@H]3C(=O)C[C@@]21C | – | 126% (inactive) |
| O=C(CN1C(=O)C2(CCCC2)NC[C@H]1c1cc(F)cc(F)c1)Nc1ccc2c(c1)C[C@@]1(C2)C(=O)Nc2ncccc21 | – | 140% (inactive) |
| CN(C)CCN1C(=O)c2cccc3cc(N)cc(c23)C1=O | 14.8 µM (active) | – |
| NC(=O)c1ncn([C@@H]2O[C@H](CO)[C@@H](O)[C@@H]2O)c1N | – | 126% (inactive) |
| Cn1cnc2c(F)c(Nc3ccc(Br)cc3F)c(C(=O)NOCCO)cc21 | 0.372 µM (active) | – |
| COc1ccc(C[C@@H](C)[C@@H](C)Cc2ccc(OC)c(OC)c2)cc1OC | 0.418 µM (active) | – |
| CN[C@@H]1C[C@H]2O[C@@](C)([C@H]1OC)n1c3ccccc3c3c4c(c5c6ccccc6n2c5c31)C(=O)N[C@H]4O | 0.148 µM (active) | – |
| C[C@H]1COc2c(N3CCN(C)CC3)c(F)cc3c(=O)c(C(=O)O)cn1c23 | – | 122% (inactive) |
| CC(Oc1ccc(O)cc1)(P(=O)(O)O)P(=O)(O)O | – | 99.2% (inactive) |
| CN(C)c1ccc2cc(C(=O)N[C@@H](CCCN=C(N)CCl)C(=O)NCc3ccccc3)ccc2c1 | 11.8 µM (active) | – |
